Measurements published in PubChem BioAssay (NCI).
The panel holds about 83,000 compounds, 20% with a hit somewhere; the sample as a whole holds those more often.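 Cells were grown in 96-well plates and exposed to the test compound at a single concentration for 48 hours; results are reported as percent growth, with values below 10 considered active.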 A number with no mark means an inactive call. Calls of active or inactive are those of the source.

What was measured:
Assay in all cases: NCI-60 one-dose screen, 48 h (100 = growth as untreated, 0 = no growth, -100 = all killed)
Settings in all cases: 10 µM unless noted
[1] = test system: NCI-H23 lung
[2] = test system: NCI-H226 lung
[3] = test system: NCI-H322M lung
[4] = test system: HOP-62 NSCLC
[5] = test system: NCI-H460 lung
[6] = test system: HOP-92 NSCLC
[7] = test system: NCI-H522 lung
[8] = test system: A549/ATCC NSCLC
[9] = test system: 786-0 renal
[10] = test system: COLO 205 colon

Compound	growth [1]	growth [2]	growth [3]	growth [4]	growth [5]	growth [6]	growth [7]	growth [8]	growth [9]	growth [10]
O=S(=O)(NCCNc1cc(-c2cn(-c3ccccc3)nc2-c2ccccc2)ccn1)c1ccc(F)cc1	81.6%	77.7%	96.2%	98.8%	91.7%	40.7%	82.9%	77.6%	81.5%	98.8%
CC1CCc2c(sc(NC(=O)CSc3nnc4ccccn34)c2C(N)=O)C1 (stereo not given)	109%	103%	121%	110%	106%	97.8%	108%	118%	115%	126%
COc1cc(Br)c(OC)cc1Br	78%	98.3%	89.7%	93.5%	99.3%	96.9%	90.4%	95.6%	105%	109%
CC[C@]1(O)C[C@@H]2CN(Cc3c([nH]c4ccccc34)[C@@](C(=O)OC)(c3cc4c(cc3OC)N(C)[C@H]3[C@@](O)(C(=O)OC)[C@H](OC(C)=O)[C@]5(CC)[C@@H]6C[C@@H]6CN6CC[C@]43[C@@H]65)C2)C1	25.7%	50.2%	44.7%	38.8%	6.73% (active)	-12% (active)	-20.3% (active)	22.2%	21.4%	-49.5% (active)
O=c1oc2cc(OS(=O)(=O)c3ccc(F)cc3)ccc2c2c1CCCCC2	66.1%	55.1%	90.4%	96.4%	65.5%	60%	49.8%	55.9%	76.2%	24.4%
COc1ccc(/C=c2\sc3n(c2=O)C2C(NN=3)N(C)C(=O)N2C)cc1 (stereo not given)	36.3%	94.1%	46.6%	21%	9.54% (active)	54.7%	10.1%	33%	23%	-8.52% (active)
O=C1CCCCN1CCCCC#Cc1ccccc1C#Cc1ccccn1	101%	92%	85.7%	101%	115%	73.2%	112%	112%	102%	103%
COc1cccc2cc(-c3cc4ccccc4[nH]3)/c(=N/C(=S)Nc3ccccc3)oc12	61.8%	69.9%	84%	18.5%	69.3%	5.47% (active)	88.1%	91.4%	59.4%	98.1%
COc1cccc2nc(Nc3ccc(NC(=O)c4ccc5ncccc5c4)cc3)ccc12	92.8%	97.5%	81.4%	91.9%	84.8%	111%	99.9%	78.1%	42.7%	103%
Clc1nc(-c2cccnc2)nc2sc3c(c12)CCCCCC3	99.5%	98.6%	102%	97.5%	107%	86.2%	85.7%	94.8%	101%	107%
COc1cc(C2CC(c3c(C)[n+]([O-])c4ccccc4[n+]3[O-])=NN2)cc(OC)c1OC (stereo not given)	99.6%	100%	119%	106%	112%	87.8%	104%	113%	102%	102%
O=C(Nc1ccc(F)c(Cl)c1)c1n[nH]c(=O)c2ccccc12	106%	97.2%	113%	102%	107%	96.9%	99.6%	91.8%	115%	105%
O=C(Nc1ccc(Br)c(Cl)c1)c1cc(F)ccc1O	-9.2% (active)	-23.8% (active)	9.4% (active)	0.0415% (active)	3.85% (active)	-14.4% (active)	0.474% (active)	8.88% (active)	7.91% (active)	41.5%
N#Cc1ccc(NC(=O)c2ccc3cccnc3c2O)cc1	43.7%	45.2%	27.7%	14.6%	4.71% (active)	71.4%	18.6%	15.1%	10.2%	11.2%
CCN(CC)CCSc1c2ccc(Cl)cc2nc2ccc(OC)cc12	87.1%	100%	105%	75.9%	102%	82.3%	-24.9% (active)	74%	67.6%	26.8%
NC(CC(N)C(=O)O)C(=O)O (stereo not given)	107%	103%	103%	117%	108%	115%	79.7%	99.4%	105%	115%
O=C(Nc1ccc(OCc2nnc(-c3ccc(Cl)cc3)o2)c(F)c1)Nc1ccc(Cl)c(Cl)c1	47.3%	78.7%	54.7%	47.5%	29.2%	59%	40.4%	32.2%	90%	70.3%
NS(=O)(=O)c1ccc(NCC(=O)Nc2ccc(-c3nc4ccccc4s3)cc2)cc1	74.7%	83.7%	88%	118%	92.5%	73.5%	-63.8% (active)	92.6%	12.1%	98.5%
CC/C=C\C[C@H]1C/C=C2/C(=O)C(Cl)=C[C@@H]2C/C=C\CCCC(=O)O1	-34.1% (active)	-11% (active)	0.0936% (active)	-14.8% (active)	-43% (active)	-56.8% (active)	-60.6% (active)	-9.19% (active)	-80.7% (active)	-59.9% (active)
CCCCCc1c(C)[nH]c(/C=c2\[nH]/c(=C3/C=c4ccccc4=N3)cc2OC)c1C	-42.1% (active)	-16.4% (active)	-8.17% (active)	-56.7% (active)	2.12% (active)	-56.8% (active)	-45.8% (active)	-21.8% (active)	-68.3% (active)	-76.5% (active)
O=C1NC(Cc2c[nH]c3ccccc23)C(=O)N1Cc1ccc(Cl)cc1 (stereo not given)	107%	95.5%	104%	103%	110%	85.8%	86.7%	105%	110%	96.9%
CN=S(=O)(NC(=O)c1ccc(Cl)cc1Cl)c1ccc(Br)s1 (stereo not given)	104%	93.8%	113%	105%	98.6%	65.9%	102%	89.5%	105%	121%
O=C(CNC(=O)c1cccc2ccccc12)Nc1ccccc1Oc1ccccc1	20.9%	49.2%	41.8%	24.6%	-2.87% (active)	-1.24% (active)	-10.5% (active)	9.48% (active)	16.3%	-8.22% (active)
Cc1ccc2c(c1)C(C)Cc1c(ncnc1-n1cnc3ccccc31)N2C (stereo not given)	28.9%	72.4%	43%	38.1%	4.64% (active)	62.6%	-15.3% (active)	31%	30.9%	-11.5% (active)
CCCCCCCCCCCCCCCCC(Br)C(=O)O (stereo not given)	110%	95.5%	115%	92.4%	108%	120%	80.4%	103%	111%	119%
COc1cccc(-c2nc3sccn3c2-c2ccnc(NCCCNS(=O)(=O)c3ccccc3)n2)c1	36.1%	23.3%	75.3%	119%	53.7%	56.5%	27.3%	51.8%	62.6%	21.3%
COC(=O)C(CC(=O)c1ccc(-c2ccccc2)cc1)c1ccccc1 (stereo not given)	76.6%	63.3%	96.8%	75.1%	90%	68.3%	-0.151% (active)	76.6%	28.7%	36.7%
